In the library only some 3.4% were active in any assay of this set; here they are far more common.
MITF inh – inhibitors of human MITF. O75030. AlphaScreen MITF homodimerization, bead proximity signal. inhibition, % at 2.6 µM. 0.91% of 650,000 active. AID 1259374; in the data active = inhibition above about 50%
GPR151 ag – human GPR151 activation; PathHunter beta-arrestin GPR151 cells, luminescence; activation, % at 11.2 µM; 1% of 650,000 active; in the data active = activation above about 4.9%
TEAD-YAP block – TEAD-YAP interaction inhibition. inhibition, % at 9.12 µM. 1.4% of 640,000 active. HEK-TIYL cells, TEAD-Gal4/YAP UAS-luciferase luminescence; in the data active = inhibition above about 32%
FBW7 act – human FBW7 E3 ligase activation, primary screen. AlphaScreen FBW7–phospho-cyclin E peptide binding, activator screen. 0.13% of 650,000 active. normalized activity (activation), % at 26.1 µM. AID 1259310; in the data active = normalized activity above about 1.9%;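 note: purified mutant Fbw7 with reduced substrate affinity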
Target sequence (Q969H0 whole entry, looked up): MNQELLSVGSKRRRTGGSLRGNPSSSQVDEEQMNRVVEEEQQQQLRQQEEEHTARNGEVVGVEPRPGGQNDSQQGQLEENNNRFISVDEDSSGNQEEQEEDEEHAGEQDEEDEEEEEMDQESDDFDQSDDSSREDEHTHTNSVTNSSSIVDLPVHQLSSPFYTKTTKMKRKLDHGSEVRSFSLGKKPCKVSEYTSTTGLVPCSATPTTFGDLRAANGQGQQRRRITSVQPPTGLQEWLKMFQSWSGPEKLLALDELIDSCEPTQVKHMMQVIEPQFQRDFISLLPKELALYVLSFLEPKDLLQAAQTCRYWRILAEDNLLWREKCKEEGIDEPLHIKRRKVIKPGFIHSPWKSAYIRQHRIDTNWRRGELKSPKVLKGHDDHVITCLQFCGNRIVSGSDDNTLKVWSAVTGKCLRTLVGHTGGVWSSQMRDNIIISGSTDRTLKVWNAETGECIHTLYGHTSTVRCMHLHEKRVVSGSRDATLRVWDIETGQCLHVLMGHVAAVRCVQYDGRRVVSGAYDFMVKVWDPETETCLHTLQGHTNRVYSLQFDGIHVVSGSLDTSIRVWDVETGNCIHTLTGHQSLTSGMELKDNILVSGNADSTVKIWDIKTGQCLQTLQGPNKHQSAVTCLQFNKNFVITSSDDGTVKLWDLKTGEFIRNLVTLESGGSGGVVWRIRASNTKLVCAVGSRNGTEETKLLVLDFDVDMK
GPR151 confirm – human GPR151 activation, confirmation screen. shares compounds with GPR151 ag. GPR151 PathHunter beta-arrestin cells, luminescence, 90 min; % of EA-reagent control over plate median. activation, % at 11.2 µM. 6,700 tested, under 10 active;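 active = mean percent activation across replicates above the confirmation screen cutoff of 4.91%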
GPR119 counter – activates human GPR119 in a GPR151 counter-screen; shares compounds with GPR151 ag; GPR119 PathHunter beta-arrestin cells, luminescence, 90 min; 0 = compound-well median, 100 = enzyme-acceptor control; activation, % at 11.2 µM; 0.3% of 6,700 active;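 active = mean percent activation in the counterscreen above 29.09%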;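 note: counterscreen on off-target GPR119 to flag nonselective hits from the GPR151 activator screen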
Each line names hits and unclear results; the compound was inactive in the other large screens (follow-up assays come after a bar, where shown).

CC(C)OC(=O)c1c(-c2ccc(Br)cc2)csc1NC(=O)C1C2CCC(C2)C1C(=O)O (stereo not drawn)	none
Cc1ccc(N2C(=O)C(Cl)=C(N3CCCCC3)C2=O)cc1	GPR151 ag 7.5 | GPR151 confirm inactive | GPR119 counter inactive
CC(=O)N1CCc2cc(S(=O)(=O)Nc3ccc(C)c(Cl)c3)ccc21	none
Cc1ccnc2c1c(=O)n(C)c(=O)n2C	none
CSCn1cnc2cc(C)c(C)cc21	none
CCCCCCCn1c(Cc2ccccc2)nc2ccccc21	GPR151 ag 5.8 | GPR151 confirm inactive | GPR119 counter inactive
Cc1nc2c(C(=O)NCc3ccccc3Cl)cnn2c(C)c1Cc1cccc(Cl)c1	GPR151 ag 5.3 | GPR151 confirm inactive | GPR119 counter inactive
CSc1ccc(S(=O)(=O)N2CCCCCC2)cc1	GPR151 ag 5.0 | GPR151 confirm inactive | GPR119 counter inactive
COc1ccccc1-n1c(=S)sc2c(=O)n(-c3ccccc3)c(SCC(=O)NC3CCCCC3)nc21	GPR151 ag 6.0 | GPR151 confirm inactive | GPR119 counter inactive
O=[N+]([O-])c1ccc2ncnc(N3CCN(Cc4ccc5c(c4)OCO5)CC3)c2c1	GPR151 ag 12, TEAD-YAP block 35 | GPR151 confirm inactive | GPR119 counter inactive
Oc1ccc(CCNc2nc(Nc3ccccc3)nc3c2ncn3-c2ccccc2)cc1	none
COc1ccc(N2C(=O)NC(=O)/C(=C/c3cccn3-c3cccc([N+](=O)[O-])c3)C2=O)cc1	GPR151 ag 4.9 | GPR151 confirm inactive | GPR119 counter inactive
O=C(CN1CCCCC1)Nc1cc(C(F)(F)F)ccc1Cl	GPR151 ag 7.0 | GPR151 confirm inactive | GPR119 counter inactive
COc1ccc(-c2nc3cc(N)ccc3o2)cc1Br	none
CC(C)CC1=NN(C(=O)C(=O)NCCc2ccccc2)C(O)(C(F)(F)F)C1 (stereo not drawn)	GPR151 ag 5.5 | GPR151 confirm inactive | GPR119 counter inactive
CN(C)CCN1C(=O)C(CC(=O)Nc2cccc([N+](=O)[O-])c2)SC1=Nc1ccccc1 (stereo not drawn)	GPR151 ag 5.2 | GPR151 confirm inactive | GPR119 counter inactive
Cc1nnsc1C(=O)N1CCC(c2ccccc2)C1 (stereo not drawn)	none
O=C(c1ccco1)N(Cc1ccccc1F)C1CCS(=O)(=O)C1 (stereo not drawn)	GPR151 ag 5.3 | GPR151 confirm inactive | GPR119 counter inactive
Cn1cc(CN[C@H]2C[C@H]3C(=O)N[C@@H](CCCCN)C(=O)N3C2)c(-c2ccccc2)n1	none
Cc1nnc(SCc2ccc(Cl)cc2)nc1C	GPR151 ag 5.2 | GPR151 confirm inactive | GPR119 counter inactive
CC(=O)c1cccc(-c2nc(NCc3ccccc3)c3ncn(C(C)C)c3n2)c1	none
COc1cccc(-c2cnn3c(N4CCCCC4CCO)ccnc23)c1 (stereo not drawn)	none
COc1ccc(CCNC(=O)NC2CC(=O)N(c3ccccc3)C2)cc1 (stereo not drawn)	GPR151 ag 6.1 | GPR151 confirm inactive | GPR119 counter inactive
CC(=O)Nc1nc2ccc3nc(C)sc3c2s1	none
CCNC(=O)C1=C2c3ccccc3CC(C)(C)N2C(=O)C1=O	GPR151 ag 6.1 | GPR151 confirm inactive | GPR119 counter inactive
Cc1cc(OCC(=O)NN2CCOCC2)ccc1[N+](=O)[O-]	GPR151 ag 5.0 | GPR151 confirm inactive | GPR119 counter inactive
CC(C)c1cc(C(=O)Nc2ccc(F)cc2)nn1-c1nc2ccccc2s1	none
CCCNc1cc(C)nc(Nc2cccnc2)n1	none
CCC(CC)C(=O)O/N=C(\N)Cc1ccc(OC)cc1	GPR151 ag 9.3 | GPR151 confirm inactive | GPR119 counter inactive
COc1ccc(-n2c(=S)[nH]c3cc(C(=O)Nc4cc(OC)c(OC)c(OC)c4)ccc3c2=O)cc1	none
FC(F)(F)CNc1ccc(-c2cccnc2)cn1	none
CC(CCc1ccccc1)NC(=O)c1cnccn1 (stereo not drawn)	none
COc1cc(S(=O)(=O)n2ccnc2)ccc1Br	GPR151 ag 5.7 | GPR151 confirm inactive | GPR119 counter inactive
O=C(NCC(=O)N1CCN(c2ccccc2)CC1)c1c(F)cccc1F	GPR151 ag 6.0 | GPR151 confirm inactive | GPR119 counter inactive
